Hits are enriched below; roughly 2.3% of the tested compounds scored in any of these assays.
GLD-1 TGE inh = GLD-1/TGE RNA complex disruptors, primary screen, biochemical, fluorescence polarization; Female germline-specific tumor suppressor gld-1 (Caenorhabditis elegans), Q17339; AID 2280, 2010; inhibition, % at 5.96 µM; purified GLD-1 + fluorescein TGE RNA; actives 0.44% (n = 320,000);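 active means percent inhibition above a per-plate cutoff, the plate mean of test compounds plus 3 SD, cut at about 30% in these data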;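 further: 0% = DMSO wells with GLD-1 and probe and 100% = wells lacking GLD-1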
Target sequence (Q17339 whole entry, looked up): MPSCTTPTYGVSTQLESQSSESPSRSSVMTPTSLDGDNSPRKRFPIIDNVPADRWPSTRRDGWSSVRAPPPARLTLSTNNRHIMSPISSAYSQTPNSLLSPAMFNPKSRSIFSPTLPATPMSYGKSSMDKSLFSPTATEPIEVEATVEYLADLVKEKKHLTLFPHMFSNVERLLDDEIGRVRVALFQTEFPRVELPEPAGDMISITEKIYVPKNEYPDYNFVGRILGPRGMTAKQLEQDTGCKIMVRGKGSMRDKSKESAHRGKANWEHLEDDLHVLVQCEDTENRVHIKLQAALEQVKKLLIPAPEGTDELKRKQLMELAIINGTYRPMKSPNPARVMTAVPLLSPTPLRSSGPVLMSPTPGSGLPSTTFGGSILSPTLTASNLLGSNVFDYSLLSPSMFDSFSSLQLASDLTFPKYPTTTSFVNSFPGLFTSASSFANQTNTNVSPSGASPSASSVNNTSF
Mcl1-Noxa inh = Mcl-1/Noxa binding inhibitors, primary screen, biochemical, TR-FRET, 1536-well | AID 1022, 2008 | inhibition, % at 21.7 µM | actives 1.5% (n = 220,000) | Induced myeloid leukemia cell differentiation protein Mcl-1 (Homo sapiens), Q07820 | TR-FRET Mcl-1/Noxa peptide binding, 2 h;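 active means compounds that cut the protein-peptide binding signal by more than 50% relative to plate controls in a single-dose test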;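 further: His-tagged Mcl-1 with rhodamine Noxa BH3 peptide and terbium anti-His antibody; 0% = Mcl-1 plus Noxa peptide wells and 100% = peptide-only wells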
BCLXL inh = inhibitors of human Bcl-xL, primary screen, biochemical, fluorescence polarization, HTS. Bcl-2-like protein 1 (Homo sapiens), Q07817. GST-Bcl-xL / FITC-Bim BH3 peptide fluorescence polarization. inhibition, % at 10.9 µM. actives 0.7% (n = 320,000). AID 2129, 2009;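 active means inhibition above the mean of all tested compounds plus 3 SD, cutoff set per campaign, cut at about 30% in these data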;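 further: 0% = DMSO wells and 100% = unlabeled Bim-BH3 peptide competitor; inhibitors lower millipolarization by displacing the labeled peptide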
Mcl1-Bid inh = Mcl-1/Bid binding inhibitors, primary screen, biochemical, TR-FRET, 1536-well; Induced myeloid leukemia cell differentiation protein Mcl-1 (Homo sapiens), Q07820; TR-FRET Mcl-1/Bid-Dy647 peptide binding; inhibition, % at 21.7 µM; actives 0.97% (n = 220,000); AID 1021, 2008;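 active means compounds that cut the binding signal by more than half at the single screening dose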;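 further: His-tagged Mcl-1 with europium anti-His antibody binding Bid BH3 peptide; 0% = Mcl-1 plus peptide wells and 100% = peptide-only wells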
MCL1 BIM primary = inhibitors of MCL1 binding to BIM-BH3, primary screen, biochemical, fluorescence polarization. Induced myeloid leukemia cell differentiation protein Mcl-1 (Homo sapiens), Q07820. GST-MCL1 / FITC-Bim-BH3 fluorescence polarization. inhibition, % at 10.9 µM. actives 0.68% (n = 320,000);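 active means inhibition above the mean inhibition of all tested compounds plus 3 SD, set per campaign, cut at about 40% in these data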;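 further: 0% = DMSO wells and 100% = unlabeled Bim-BH3 peptide control; higher means more loss of mP so more displacement of Bim peptide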
Bim-Mcl-1 = inhibitors of Bim peptide binding to Mcl-1, primary screen, biochemical, bead-based flow cytometry, multiplex; Induced myeloid leukemia cell differentiation protein Mcl-1 (Homo sapiens), Q07820; Bim peptide-Mcl-1 binding; inhibition, % at 10 µM; actives 0.1% (n = 190,000); in the data active means inhibition above about 40%;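 further: 0% = no compound tracer wells and 100% = peptide blocker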
An asterisk follows results filed as active; . = no result shown.

SMILES	GLD-1 TGE inh	Mcl1-Noxa inh	BCLXL inh	Mcl1-Bid inh	MCL1 BIM primary	Bim-Mcl-1
O=C(N/N=C/c1cc2cc3c(cc2nc1Cl)OCCO3)c1ccccc1O	1	71*	-4	60*	-6	-51
Nc1ccc2nc(Cc3ccccc3)[nH]c2c1	76*	29	0	-5	-3	.
COc1ccc(/C=N/Nc2nc(-c3cccnc3)nc3ccccc23)c(OC)c1	-110	35	3	54*	-4	.
CC(=O)OCCn1c(C)[n+](CCOC(C)=O)c2cc(Cl)c(Cl)cc21	1	22	-16	3	-25	-5
COc1ccc(-c2ccc(/C=C3/C(=N)N4C(C)=CSC4=NC3=O)o2)c([N+](=O)[O-])c1	2	59*	13	17	8	-1
Cc1ccc(Nc2nc(N)c([N+](=O)[O-])c(N3CCOCC3)n2)cc1C	-2	-29	-1	-34	-7	-24
CCN(CC)S(=O)(=O)c1cccc(C(=O)N/N=C2\CC(=O)CC(C)(C)C2)c1	53*	-9	15	-20	19	-2
O=C(N=Nc1c(O)[nH]c2ccccc12)c1cc(-c2ccc(F)cc2)n[nH]1	10	52*	6	37	7	-2
Cc1cccc(C)c1OCc1n[nH]c(=S)n1N	0	19	-8	-37	-4	-5
S=c1nc(-c2cc(Cl)ccc2Cl)[nH][nH]1	-8	50	10	58*	34	0
CC(=O)c1cccc(NC(=O)CN2CCN(S(=O)(=O)/C=C/c3ccccc3)CC2)c1	1	.	9	.	10	.
CC(C)=C1C(=O)NN(c2ccc(C)c(Cl)c2)C1=O	4	-13	3	-20	1	45*
CN(C(=O)NC1CCCCC1)c1ccccc1	7	-7	5	-25	2	51*
Cc1cccn2c(=O)c3cc(C(=O)NCc4ccco4)c(=N)n(CCOCCO)c3nc12	24	33	55*	-49	43*	4
Cc1cc2sc3ccccc3c(=O)c2c(C)c1O	0	42	8	4	10	0
CCN(CC)CCCNCC(=O)Nc1cc(C)on1	5	13	5	15	2	1
CN(C)c1ccc(NC(=O)CCCc2ccccc2)cc1	6	79*	20	7	20	-1
Cc1nnc(Nc2ccc(C(=O)N3CCOCC3)cc2)c2ccccc12	15	7	9	-7	3	0
CC1(C)CC(=O)C2=C(C1)OC(N)=C(C#N)C2c1cccc(OC(=O)c2ccco2)c1 (stereo unspecified)	-3	-6	0	97*	7	-5
CCOc1cc(N2CCOCC2)c(OCC)cc1NC(=O)CCS(=O)(=O)c1ccc(Cl)cc1	-1	19	8	101*	0	0
c1ccc(Cn2nnc3c(NCc4ccc5c(c4)OCO5)nc(C4CC4)nc32)cc1	7	-26	4	52*	6	3
CN1C(=O)/C(=C/c2coc3ccc(O)cc3c2=O)SC1=S	-15	54*	-12	-5	-12	.
Cc1cccc(NC(=O)C2CCN(c3nc(C)cc(C)n3)CC2)c1	8	-14	-2	94*	-1	3
O=C(NC(=S)Nc1ccc(S(=O)(=O)N2CCCCC2)cc1)c1cccs1	1	1	4	96*	16	0
O=C(O)CC(C(=O)O)N1C(=O)/C(=C/c2ccc(-c3nc4ccccc4s3)o2)SC1=S (stereo unspecified)	-71	5	-15	-19	-16	3
SMILES	GLD-1 TGE inh	Mcl1-Noxa inh	BCLXL inh	Mcl1-Bid inh	MCL1 BIM primary	Bim-Mcl-1
CCc1nnc(NC(=O)c2ccc(Cl)nc2)s1	-3	20	-3	-14	9	-5
CCCCC1=CC2=C(c3ccco3)C(=O)C(C)(OC(=O)c3ccc(OC)cc3)C(=O)C2=CN1CC1CC1 (stereo unspecified)	14	22	18	-137	13	.
Cc1ccc2cccc(Oc3ncnc4sc(C)c(C)c34)c2n1	-3	1	3	6	-1	-12
O=C(CSc1nc2ccccc2c(=O)[nH]1)c1ccc(O)cc1O	.	3	.	-22	.	-2
O=c1[nH]c(CSc2ncccn2)nc2c1cnn2-c1ccccc1	-6	58*	4	-19	6	-7
Cn1c(=O)oc2cc(S(=O)(=O)N3CCC(C(=O)N4CCc5ccccc5C4)CC3)ccc21	-4	27	-2	-1	-2	0
CN(C)CCCNc1cc(O)c2ncccc2c1	33*	.	.	.	.	.
Cc1ccc(SCC(=O)OCC(=O)N(C)CC(=O)Nc2ccc(F)cc2)cc1	0	.	-5	.	-16	.
Nc1ccc(C2=Nc3cccc4cccc(c34)N2)cc1	.	77*	.	10	.	3
Cc1cccc(NC(=O)CCC(=O)N/N=C/c2ccc(O)cc2O)c1	4	.	9	.	5	.
COc1cc(/C=N/Nc2nc3ccccc3s2)cc([N+](=O)[O-])c1O	-5	32	34*	13	17	.
C/C=C/C=C/C(=O)N1CC[C@]23c4ccccc4N[C@H]4N(C)c5cccc6c5[C@]42CCN([C@H]6C2OC2(C)C)[C@H]13 (stereo partly specified)	4	64*	3	-109	4	.
Cc1nnc(SCc2cc(=O)oc3cc(O)ccc23)n1Cc1ccccc1	4	13	0	-12	-3	-3
N#Cc1c(-c2ccco2)cc(C2CC2)nc1N	-3	13	3	-3	-7	3
Cc1cc(C)nc(SCc2nnc(SCC(N)=O)n2Cc2ccco2)n1	0	8	-1	-16	-7	1
O=S(=O)(c1ccc(NC(=S)NCc2cccnc2)cc1)N1CCCCC1	5	20	7	96*	3	.
O=[N+]([O-])c1cc(S(=O)(=O)Nc2ccc(Cl)cc2)ccc1N/N=C/c1ccncc1	-2	52*	5	26	1	-2
Cc1ccc(SC2=C(Sc3ccc(C)cc3)C(=O)c3ccccc3C2=O)cc1	1	69*	16	1	31	.
O=C(O)c1cccc(-n2cccc2C=C2C(=O)c3ccccc3C2=O)c1	-11	26	11	-113	7	27

Screens deposited in PubChem by several laboratories.
